Consider 39 sequences from the OligoGym collection.
Also: reference of the scale not given here.

The first test concerns the target CSGALNACT1. Briefly: pooled miR-30 sensor sort-seq; sequence = guide strand. Particulars: shRNA.
For the sequence TTAAACAATGAGTTTACTGTGA, the sensor-assay potency score (higher = more potent) is -0.267.
On the same count and under the same terms, in the case of ATATTGATGAAGTCTGACCGAT it was -0.598; in that of TTGCTGTGGAGATACTTGCGAT, -1.14.
As for TTAAATTTCATAAACTACCAGT, the sensor-assay potency score (higher = more potent) was -0.16.
Still for that read-out and setting: then TATTAGTACAAACCATTCCTTC, with -0.885; and TAATTCAGTTACTTCCACCTGG, with 0.629.
The same measure, in the same setting: in the case of TTAGCTGTGCAATACCACCTTC it was -0.0505.
On to TATCTCGTGCCTGAACACCAGC, for which the sensor-assay potency score (higher = more potent) was -0.848.
Same read-out and setting: then TATTGATGAAGTCTGACCGATA, with -0.823.

The next test addresses CSTF3. The description is as above. Particulars: shRNA.
As to TTGTTTTTTCTCAAGAACCATG, the sensor-assay potency score (higher = more potent) is -1.15.
For TATAGAAGGAGCTACAACTGGG, the sensor-assay potency score (higher = more potent) was 0.225.
Same read-out and setting: then TTTGCTTAGAGCATAGGTCTGT, with 0.755; and TTTGTTTCCAAGAACCTTGTAA, with 0.432.
As to TTCCATTCCAATTTTATCCAGT, the sensor-assay potency score (higher = more potent) was -0.0677.
On the same count and under the same terms, then TTTGTCTATAGGTTGATTCTGT, with -0.133.
Still for that read-out and setting: then TTCTGGTATCTTCTCTTGCTTT, with -0.975.
For TAAATCAATGTGCAAAACCTTC, the sensor-assay potency score (higher = more potent) is -1.01.
On the same count and under the same terms, then TTGGTATCTTGCATCTTCGGAA, with -0.546; and TCGGATTAACACAACCTCGTTG, with -0.511.
In turn, TAGAGCATAGGTCTGTTCCGTA came in with a sensor-assay potency score (higher = more potent) of 0.181.
Same read-out and setting: in the case of TTTTCTATCCACTTCATCTTTC it was -0.135; in that of TTTCTTTGTAACTTGGTAGTTT, -0.139; in that of TTGAATGCTGTAAACCGTCTTT, -0.262.
Still for that read-out and setting: then TTATTCTTTGATTTTCTGCATA, with -0.891; and TTTGGTATCTTGCATCTTCGGA, with -0.026.
On the same count and under the same terms, in the case of TACTGCATTACTTTCCACGGGG it was 0.0681; in that of TACTTGTTATAGTCTCTCCAGA, -0.878; in that of TTCATCTGAATCCTCGTTGGGC, 0.448.
In turn, TTGATCATCGGATTAACACAAC showed a sensor-assay potency score (higher = more potent) of -0.951.
On the same count and under the same terms, then TTTAGCTAAATGAATATTGATA, with -0.643; and TTCTTCTTCAATAAAGTGCTTA, with -0.0244.
The same measure, in the same setting: then TAGCTGCTAGCTTAGCACGGGA, with -0.406; and TGAACTTGTATCTATCTACTAG, with -0.0129.

A further test addresses CT47A1. The description is as above. As to conditions: shRNA.
Turning to ATTTAGTGACTTCCTCTGGGGC, the sensor-assay potency score (higher = more potent) is -0.669.
Consider TATGAGGATGTGGTCGTTGTGA, for which the sensor-assay potency score (higher = more potent) was -0.634.
As to TTCTTCACCTTGTTTTCTGCAT, the sensor-assay potency score (higher = more potent) was -0.231.
TTCTCTATGAGGATGTGGTCGT displayed a sensor-assay potency score (higher = more potent) of 0.0532.
Turning to TGTTTTCTGCATCCTTCTCTTT, the sensor-assay potency score (higher = more potent) is -1.05.
For TTTAGTGACTTCCTCTGGGGCC, the sensor-assay potency score (higher = more potent) is -0.087.
